High-throughput results as filed in PubChem BioAssay.
An excerpt weighted towards active compounds, which were near 3.6% of everything screened.
Pf apPOL inh: Pf-apPOL inhibitors, biochemical, fluorescence; inhibition, % at 10 µM; Recombinant Pf-apPOL, molecular beacon fluorescence, 1.5 h; hit rate 0.25% among 210,000; Plasmodium falciparum apicoplast DNA polymerase (apPOL)
mHTT CaM bind: mutant huntingtin-calmodulin interaction inhibitors – biochemical, AlphaScreen, primary screen | P42858 | AlphaScreen His-mHTT/GST-CaM binding, luminescence | inhibition, % at 15 µM | hit rate 3.6% among 190,000 | AID 1671202, 2021;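 note: 0% = both proteins with DMSO and 100% = one protein alone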
Active calls of the source: *; i = inactive; x = no result given. Cut-off read from the data, not from the text of the source: active = inhibition above about 50%; inactive = the rest.

SMILES | Pf apPOL inh | mHTT CaM bind
COc1cc(/C=C2\Sc3ccccc3C2=O)cc(Br)c1O | -2 | 59*
O=C(CSc1cccc2cccnc12)N1CCCCC1 | -2 | 88*
CCC(=O)N1CCN(S(=O)(=O)c2ccc(C)cc2)C1c1ccc(N(C)C)cc1 (stereo not given) | -9 | 18
CC(=O)Nc1ccc(S(=O)(=O)Nc2ccc(C)cc2[N+](=O)[O-])cc1 | 0 | 51*
O=C(CN1C(=O)CC(c2ccccc2)=Nc2cccnc21)Nc1ccccc1Cl | 65* | -12
Cc1cc(N2CCN(C)CC2)nc2ccc(NC(=O)/C=C/c3cccs3)cc12 | 0 | 76*
CCCCC(=O)NC(c1ccco1)c1cc([N+](=O)[O-])c2cccnc2c1O (stereo not given) | 0 | 100*
COc1cccc(CNS(=O)(=O)c2ccc3[nH]c(=O)sc3c2)c1 | 4 | 5
Cc1ccc(/C=N\n2c(C3CCCCC3)n[nH]c2=S)s1 | x | i
COc1cccc(C(=O)N2c3ccccc3C(N(C(C)=O)c3ccccc3)CC2C)c1 (stereo not given) | -5 | 8
COCCn1cc2c3c(cccc31)CN(C(=O)c1cc(Cl)ccc1OC)CC2 | 0 | 71*
COc1ccc(C(=O)Nc2ccc(N3CCOCC3)cc2)cc1 | -3 | 5
COc1ccc(N2C(=O)C3CCCN3C2c2ccc(N(C)C)cc2)cc1Cl (stereo not given) | 0 | 67*
COc1ccc(NC(=O)N2CCN(C3=CC4=NC(C)CN4C=N3)CC2)c(C)c1 (stereo not given) | 2 | 1
Cc1ccc(N2C(=O)C3C4C=CC(C5CC45)C3C2=O)cc1Cl (stereo not given) | 2 | 0
O=C1OCCN1C(=O)[C@H]1[C@H](c2ccc(Cl)cc2)C(c2ccc(F)cc2)=NN1c1ccc(Br)cc1 | -7 | 79*
CC1(C)C(C=C(Cl)Cl)C1C(=O)Nc1sc2c(c1C(N)=O)CCCC2 (stereo not given) | 1 | 100*
CCOc1cc(C(c2c(C)[nH][nH]c2=O)c2c(C)[nH][nH]c2=O)ccc1O | 2 | 7
O=C(O)C1CC=C(Cl)CC1C(=O)Nc1cncs1 (stereo not given) | -1 | -1
O=C1Nc2ccccc2C12NN=C(c1ccccc1O)S2 (stereo not given) | -1 | 100*
O=C(c1ccccc1)C1CCN(C(=O)C(F)(F)F)CC1 | 4 | x
Cc1cccn2c(=O)c3cc(C(=O)NCc4ccco4)c(=N)n(CCc4ccccc4)c3nc12 | -8 | 50*
CCCCN1C(=O)C(C)(C(=O)NCc2ccccc2Cl)Oc2cccnc21 (stereo not given) | -1 | -6
Cc1cc(C(F)(F)F)nn1C(=O)COc1ccccc1Br | -5 | -3
COc1cccc(C2CC(c3ccc(Cl)cc3Cl)Nc3nc(N)nn32)c1 (stereo not given) | 2 | 52*
SMILES | Pf apPOL inh | mHTT CaM bind
O=C(O)c1cc([N+](=O)[O-])c(C(=O)O)cc1Oc1cc(Cl)c(Cl)cc1Cl | -5 | -5
Cc1cccc(NC(NC(=O)N(C)C)C(Cl)(Cl)Cl)c1 (stereo not given) | -3 | 5
O=C(c1ccccc1)N1CCc2nc3cc(-c4ccccc4Cl)[nH]n3c(=O)c2C1 | 6 | 13
O=C(O)CCC(=O)Nc1nc(-c2cc3cc(Cl)ccc3oc2=O)cs1 | 2 | -3
COc1ccc(C2CC(c3ccc(F)cc3)=NN2C(=O)CN2CCCCC2)cc1 (stereo not given) | -4 | 28
O=C(c1ccc2ncccc2c1)N1CCc2nc3cc(-c4ccccc4)[nH]n3c(=O)c2C1 | 96* | 99*
O=C1CCCC2=C1C(c1ccc(OCc3ccccc3F)c(Cl)c1)C1=C(CCCC1=O)N2 | -4 | -6
C=CCN1C[C@H](COC(=O)c2cccc(C)c2)Oc2cccc(F)c2S1(=O)=O | -4 | -7
CCc1cc(-c2[nH]ncc2-c2ccccc2)c(O)cc1OC | -2 | 100*
COc1ccccc1CC(=O)N1CCCC1c1ccc(Cl)cc1 (stereo not given) | -2 | 59*
COc1cc(-c2nc3ncccn3c2Nc2ccc(C)cc2)ccc1O | 2 | 9
O=C(Cc1c[nH]c2ccccc12)N(CC1CCCO1)C1(C(=O)NC2CCCCC2)CCCCC1 (stereo not given) | -1 | 87*
CCN(CC)c1ccc(C2C(C(=O)Nc3ccccn3)=C(C)NC3=C2C(=O)CCC3)cc1 (stereo not given) | -2 | 15
O=C1OCCN1C(=O)[C@H]1[C@H](c2ccc(F)cc2)C(c2ccc(F)cc2)=NN1c1ccccc1 | 1 | 24
COc1ccc(-c2ccc(C(=O)N3CCc4ccccc4C3)s2)c(OC)c1OC | -5 | 83*
CN1CCN(C(=O)CN(C)S(=O)(=O)c2ccc(Br)cc2)CC1 | 2 | 1
O=C(c1ccccc1F)N1CCN(C2=NN=C(c3ccccc3)CS2)CC1 | -7 | 92*
COc1cc2c(cc1OC)C(COc1ccc(F)cc1)N(C(=O)c1ccccc1OC)CC2 (stereo not given) | -4 | 81*
COc1ccc(CNC(=O)C2(C)CCCN(C(=O)c3ccc(Br)o3)C2)cc1 (stereo not given) | -1 | -2
Cc1cc(NS(=O)(=O)c2ccc(NC(=O)C3C(C=C(Cl)Cl)C3(C)C)cc2)nc(C)n1 (stereo not given) | 0 | 62*
COc1ccc(CC(=O)Nc2sc(C)c(C)c2C(N)=O)cc1 | -5 | 13
O=C(Nc1ncccc1Cl)c1ccc(Cl)cc1 | -2 | -7
CC1(C)Cc2nc3sc(C(=O)O)c(N)c3cc2CS1 | 0 | 51*
O=C(O)CSc1nnc(-c2ccc(Cl)cc2)n1-c1ccccc1 | -1 | -9
CN1CCN(C(=O)C2CCCN(c3cnn(Cc4ccccc4)c(=O)c3)C2)CC1 (stereo not given) | -5 | -1
SMILES | Pf apPOL inh | mHTT CaM bind
CC1=NN(C(=O)c2cccc([N+](=O)[O-])c2C)C(O)(C(F)(F)F)C1 (stereo not given) | -4 | -1
O=C(O)CCC(=O)N1N=C(c2ccc(Br)cc2)CC1c1ccc(F)cc1 (stereo not given) | 4 | 7
COc1ccc([N+](=O)[O-])cc1NCc1cc(OC)c2c(c1)OCO2 | -5 | 0
CCc1nc(C)nc(N2CCN(C(=O)C(C)C)CC2)c1Cc1ccccc1F | 4 | 15
CCN1c2cc(C)ccc2-n2cccc2C12CCN(C(=O)Nc1ccccc1OC)CC2 | -1 | 66*
O=C1OC(c2cccc(F)c2)=N/C1=C/c1ccc([N+](=O)[O-])cc1 | -2 | -6
CC1Oc2ccc(NC(=O)Cc3ccccc3)cc2CN(C(C)C)C1=O (stereo not given) | -5 | 16
Cc1ccc(NC(=O)c2cnc(-c3ccc(C)cc3)nc2-c2ccncc2)cc1 | 0 | 0
